Data reported in PubChem BioAssay (Tox21).
Several values for one entry are separate records, joined by “and”; a condition that tells them apart may be missing. Identical values can stand only once. Results filed as inconclusive are left out. A call without a number means that no potency is given here. More than one record can exist for a structure, and the calls need not agree. Activity calls are given as the source filed them. Unless noted, calls come from the whole dose curve; as a rule, active = well fitted curve in the direction sought with a large enough effect in the repeat runs; inconclusive = weak or mixed curves; inactive = no such curve, though single readings can be large; an effect the other way counts as inactive or inconclusive.

Tests used:
[1] = qHTS assay to identify small molecule antagonists of the androgen receptor (AR) signaling pathway using the MDA cell line in the presence of 0.5 nM R1881 - cell viability counter screen (AID 1259242); note: nearly all actives have a fitted effect of over 45% in size; note: potency is the fitted concentration of half-maximal effect
Method in brief: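 Cells seeded at 3,000/well and allowed 5 hr at 37C, 0% CO2 before compound transfer and R1881 (0.5 nM final) addition; 16 hr later, live-cell protease fluorescence indicated cytotoxicity.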

[2] = molecular target: Estrogen receptor (Homo sapiens) (UniProt P03372); test: qHTS assay to identify small molecule antagonists of the estrogen receptor alpha (ER-alpha) signaling pathway using the BG1 cell line in the presence of 0.1 nM 17-beta-estradiol (AID 1259244); note: nearly all actives have a fitted effect of over 50% in size; note: potency is the fitted concentration of half-maximal effect
Estrogen receptor (Homo sapiens), sequence (P03372 whole entry, looked up): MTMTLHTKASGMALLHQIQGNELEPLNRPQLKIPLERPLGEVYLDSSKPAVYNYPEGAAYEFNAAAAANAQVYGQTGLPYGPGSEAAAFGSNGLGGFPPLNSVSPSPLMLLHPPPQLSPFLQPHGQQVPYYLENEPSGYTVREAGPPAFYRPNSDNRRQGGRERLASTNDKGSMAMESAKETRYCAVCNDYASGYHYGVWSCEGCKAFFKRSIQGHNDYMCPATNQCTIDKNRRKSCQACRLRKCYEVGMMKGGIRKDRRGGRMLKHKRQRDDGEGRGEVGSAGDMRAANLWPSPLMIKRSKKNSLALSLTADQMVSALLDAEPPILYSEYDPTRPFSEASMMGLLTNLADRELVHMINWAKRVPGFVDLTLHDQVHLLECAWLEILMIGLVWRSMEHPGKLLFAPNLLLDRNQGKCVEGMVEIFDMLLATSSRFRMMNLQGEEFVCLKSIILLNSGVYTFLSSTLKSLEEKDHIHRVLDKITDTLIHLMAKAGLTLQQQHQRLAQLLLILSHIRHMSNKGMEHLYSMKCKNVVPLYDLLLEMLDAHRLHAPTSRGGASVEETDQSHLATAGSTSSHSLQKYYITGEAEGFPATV
Method in brief: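 Luciferase signal from VM7Luc4E2 ERE-reporter cells, co-dosed with test compound and 0.1 nM final 17beta-estradiol for 22 h, read with ONE-Glo.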

[3] = qHTS assay to identify small molecule phospholipidosis (PLD) inducers (AID 1259344; active = well fitted curve in the direction sought with a large enough effect; an effect the other way counts as inactive or inconclusive)
Method in brief: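 Phospholipid accumulation was scored by imaging: fixed, Hoechst-counterstained HepG2 cells stained with LipidTOX Red after 24 h compound exposure at 37 C. Read-outs were pit count and pit intensity per well or per cell, with amiodarone and DMSO controls.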

[4] = qHTS assay to identify small molecule HDAC inhibitors - cell viability counter screen (AID 1259365); note: series mostly up to about 92 µM; nearly all actives have a fitted effect of over 50% in size
Method in brief: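 To flag cytotoxic hits, 1,500 wild-type HCT-116 cells per well, plated the day before, receive test compounds for 2hr at 37 C before CellTiter-Glo reagent and a luminescence read.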

[5] = qHTS assay to identify small molecule agonists of the sonic hedgehog signaling (Shh) pathway - cell viability counter screen (AID 1259366); note: nearly all actives have a fitted effect of over 50% in size; note: potency is the fitted concentration of half-maximal effect
Method in brief: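 Fluorescence from CellTiter-Fluor reports live cells in this counter screen. NIH/3T3-derived Gli1-Luc reporter cells receive test compounds for 24hr at 37C; reagent goes in at 23hr.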

[6] = qHTS assay to identify small molecule antagonists of the sonic hedgehog signaling (Shh) pathway - cell viability counter screen (AID 1259367); note: nearly all actives have a fitted effect of over 55% in size; note: potency is the fitted concentration of half-maximal effect
Method in brief: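 Viability was read by CellTiter-Fluor fluorescence in the same wells, reagent added 23 hr into compound treatment and incubated 1 hr at 37C. The 3T3 Gli1-Luc reporter cells (2,000/well) received conditioned medium after compound and ran 24 hr.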

[7] = qHTS assay to identify small molecule agonists of the sonic hedgehog signaling (Shh) pathway (AID 1259368; calls by dose curve;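 note: NIH/3T3-derived 3T3Gli1-Luc cells carrying a stable Gli1-driven firefly luciferase reporter; series mostly up to about 92 µM; nearly all actives have a fitted effect of over 15% in size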)
Method in brief: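 Following a 24 hr incubation with DMSO-dissolved compounds at 37 C, 5% CO2, Gli1-Luc NIH/3T3-derived cells received luciferase reagent for 30 min at room temperature prior to luminescence measurement.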

[8] = molecular target: Estrogen receptor beta (Homo sapiens) (UniProt Q92731); test: qHTS assay to identify small molecule agonists of the estrogen receptor beta (ER-beta) signaling pathway (AID 1259377; active = well fitted activation curve with a large enough effect in the signal ratio in the repeat runs, not every such curve was filed as active; the % refers to the signal ratio)
Estrogen receptor beta (Homo sapiens), sequence (Q92731 whole entry, looked up): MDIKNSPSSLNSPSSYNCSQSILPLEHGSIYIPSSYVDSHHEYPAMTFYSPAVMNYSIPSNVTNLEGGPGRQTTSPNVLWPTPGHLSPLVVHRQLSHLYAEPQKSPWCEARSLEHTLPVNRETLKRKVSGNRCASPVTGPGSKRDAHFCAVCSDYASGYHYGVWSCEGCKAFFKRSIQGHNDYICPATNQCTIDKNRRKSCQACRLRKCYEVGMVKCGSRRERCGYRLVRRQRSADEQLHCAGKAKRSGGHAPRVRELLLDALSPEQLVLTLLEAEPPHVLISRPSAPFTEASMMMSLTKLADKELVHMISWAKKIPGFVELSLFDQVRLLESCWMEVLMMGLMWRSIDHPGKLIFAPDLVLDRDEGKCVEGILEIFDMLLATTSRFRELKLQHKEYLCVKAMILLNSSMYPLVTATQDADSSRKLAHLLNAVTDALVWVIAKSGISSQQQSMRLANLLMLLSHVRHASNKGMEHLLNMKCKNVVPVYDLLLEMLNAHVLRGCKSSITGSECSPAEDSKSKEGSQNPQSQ
Method in brief: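 Screening used GripTite ER-beta-UAS-bla cells held in 2% charcoal-stripped FBS medium. After overnight (16 hr) compound incubation at 37C, beta-lactamase activity was detected with a FRET substrate by fluorescence.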

[9] = molecular target: Estrogen receptor beta (Homo sapiens) (UniProt Q92731); test: qHTS assay to identify small molecule antagonists of the estrogen receptor beta (ER-beta) signaling pathway (AID 1259378; active = well fitted inhibition curve with a large enough effect in the signal ratio in the repeat runs, not every such curve was filed as active; the % refers to the signal ratio)
Method in brief: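 Antagonist mode: compounds added to beta-lactamase reporter HEK293T ER-beta-UAS cells stimulated with E2 (1nM final), 16 hr at 37C. LiveBLAzer B/G FRET substrate, 2 hours room temperature, fluorescence read-out.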

[10] = qHTS assay to identify small molecule agonists of the androgen receptor (AR) signaling pathway in the presence of an antagonist - cell viability counter screen (AID 1259379); note: nearly all actives have a fitted effect of over 25% in size; note: potency is the fitted concentration of half-maximal effect
Method in brief: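 Each compound was tested at 15 concentrations on MDA-kb2 cells in the presence of 3.0uM nilutamide. Viability was measured by CellTiter-Fluor fluorescence after a 16 hr incubation at 37C in a CO2-free atmosphere.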

[11] = qHTS assay to identify small molecule agonists of the estrogen receptor beta (ER-beta) signaling pathway - cell viability counter screen (AID 1259380); note: nearly all actives have a fitted effect of over 30% in size; note: potency is the fitted concentration of half-maximal effect
Method in brief: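 Compounds dissolved in DMSO were pin-transferred onto ER-beta-UAS-bla HEK293T cells that had settled 6 hr, and exposure ran 16 hr at 37C. Following the reporter read, CellTiter-Glo luminescence after 30 min at room temperature indicated cytotoxicity.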

[12] = qHTS assay to identify small molecule antagonists of the estrogen receptor beta (ER-beta) signaling pathway - cell viability counter screen (AID 1259382); note: nearly all actives have a fitted effect of over 55% in size; note: potency is the fitted concentration of half-maximal effect
Method in brief: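 CellTiter-Glo ATP luminescence measured after the LiveBLAzer read in the same wells; ER-beta-UAS-bla HEK293T cells, 16 hr compound treatment with 1nM 17-beta-estradiol agonist at 37C, 5% CO2.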

[13] = qHTS assay to identify small molecule agonists or antagonists of the thyroid stimulating hormone receptor (TSHR) signaling pathway - wild type cell line counter screen (AID 1259384; calls by dose curve)
Method in brief: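 Counter screen in untransfected Hek293: compounds (15-point titration, triplicate) plus phosphodiesterase inhibitor Ro20-1724 added after 18 h plating; 30 min RT. Intracellular cAMP via competitive d2/cryptate immunoassay, 1 h incubation.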

[14] = molecular target: Thyrotropin receptor (Homo sapiens) (UniProt P16473); test: qHTS assay to identify small molecule antagonists of the thyroid stimulating hormone receptor (TSHR) signaling pathway (AID 1259385; calls by dose curve; note: nearly all actives have a fitted effect of over 20% in size)
Thyrotropin receptor (Homo sapiens), sequence (P16473 whole entry, looked up): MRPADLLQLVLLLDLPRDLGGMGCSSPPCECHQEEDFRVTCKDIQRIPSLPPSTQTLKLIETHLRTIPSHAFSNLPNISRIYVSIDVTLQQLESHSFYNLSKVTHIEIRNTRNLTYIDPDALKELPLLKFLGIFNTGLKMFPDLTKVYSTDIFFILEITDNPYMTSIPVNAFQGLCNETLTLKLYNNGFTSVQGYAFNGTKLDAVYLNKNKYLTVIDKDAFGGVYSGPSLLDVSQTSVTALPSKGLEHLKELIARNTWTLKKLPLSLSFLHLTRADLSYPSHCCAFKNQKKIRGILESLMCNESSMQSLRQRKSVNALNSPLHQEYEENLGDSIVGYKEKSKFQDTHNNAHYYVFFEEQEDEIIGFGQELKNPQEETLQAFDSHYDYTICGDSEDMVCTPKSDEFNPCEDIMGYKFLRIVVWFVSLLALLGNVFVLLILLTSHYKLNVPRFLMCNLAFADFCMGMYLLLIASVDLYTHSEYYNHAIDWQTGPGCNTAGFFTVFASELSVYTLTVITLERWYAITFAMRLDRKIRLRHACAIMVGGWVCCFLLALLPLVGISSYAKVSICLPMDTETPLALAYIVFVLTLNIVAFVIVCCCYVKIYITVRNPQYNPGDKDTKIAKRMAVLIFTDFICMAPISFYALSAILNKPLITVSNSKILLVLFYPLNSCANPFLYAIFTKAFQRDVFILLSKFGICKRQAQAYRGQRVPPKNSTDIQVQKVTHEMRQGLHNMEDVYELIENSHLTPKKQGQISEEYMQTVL
Method in brief: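 Antagonist mode: compound-treated TSHR-expressing HEK293 cells were stimulated with 1.5 ng/mL TSH (final) in presence of Ro20-1724 for 30 min at RT. HTRF cAMP detection after 1 h; each compound tested at 15 concentrations, triplicate.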

[15] = qHTS assay to identify small molecule agonists of the estrogen receptor alpha (ER-alpha) signaling pathway in the presence of an antagonist - cell viability counter screen (AID 1259386);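 note: series mostly up to about 92 µM; cells exposed to compounds for 22 h at 37 °C before the viability read; nearly all actives have a fitted effect of over 30% in size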
Method in brief: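 Using estrogen-depleted VM7Luc4E2 cells, the 15-concentration compound series was applied together with 10.0nM ICI-182,780 and incubated 22hr at 37C/5% CO2. Cell viability was then scored by CellTiter-Fluor.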

[16] = qHTS assay to identify small molecule HDAC inhibitors (AID 1259364);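 note: wild-type HCT-116 cells with endogenous class I/II HDAC activity; top concentration of the series differs between compounds; nearly all actives have a fitted effect of over 45% in size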
Method in brief: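 HCT-116 wt cells, 1,500/well, overnight attach. Compounds (DMSO) 2 h, 37 °C. HDAC-Glo I/II, 30 min RT. Luminescence.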

[17] = molecular target: Androgen receptor (Homo sapiens) (UniProt P10275); test: qHTS assay to identify small molecule agonists of the androgen receptor (AR) signaling pathway in the presence of an antagonist (AID 1259381; calls by dose curve; note: nearly all actives have a fitted effect of over 15% in size)
Androgen receptor (Homo sapiens), sequence (P10275 whole entry, looked up): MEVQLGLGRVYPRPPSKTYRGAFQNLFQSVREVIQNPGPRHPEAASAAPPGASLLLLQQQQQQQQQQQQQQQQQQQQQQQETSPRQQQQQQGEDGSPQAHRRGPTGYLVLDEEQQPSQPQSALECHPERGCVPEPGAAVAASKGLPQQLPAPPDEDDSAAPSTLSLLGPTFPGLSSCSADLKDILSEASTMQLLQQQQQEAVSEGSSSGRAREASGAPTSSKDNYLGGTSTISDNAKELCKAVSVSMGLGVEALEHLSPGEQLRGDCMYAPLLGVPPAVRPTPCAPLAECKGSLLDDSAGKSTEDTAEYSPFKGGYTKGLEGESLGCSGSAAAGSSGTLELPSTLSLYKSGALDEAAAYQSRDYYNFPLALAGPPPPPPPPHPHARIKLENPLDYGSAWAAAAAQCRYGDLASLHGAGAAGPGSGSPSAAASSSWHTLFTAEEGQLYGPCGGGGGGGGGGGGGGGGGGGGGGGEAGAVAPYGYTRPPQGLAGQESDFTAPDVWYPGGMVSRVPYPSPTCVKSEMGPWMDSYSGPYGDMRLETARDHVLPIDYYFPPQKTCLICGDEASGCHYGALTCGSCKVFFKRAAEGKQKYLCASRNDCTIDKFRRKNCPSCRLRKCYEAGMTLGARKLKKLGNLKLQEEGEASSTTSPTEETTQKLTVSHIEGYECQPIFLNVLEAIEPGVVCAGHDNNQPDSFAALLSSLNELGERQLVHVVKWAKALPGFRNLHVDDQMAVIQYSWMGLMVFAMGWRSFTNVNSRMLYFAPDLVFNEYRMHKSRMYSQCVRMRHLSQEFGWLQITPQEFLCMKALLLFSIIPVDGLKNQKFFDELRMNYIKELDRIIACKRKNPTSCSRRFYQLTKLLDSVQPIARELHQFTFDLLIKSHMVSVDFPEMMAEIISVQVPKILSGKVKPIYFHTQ
Method in brief: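 Plated MDA-kb2 cells (3,000/well) were pre-incubated 5hr, given nilutamide (3.0uM final) or buffer, then dosed with compounds in DMSO at 15 concentrations. Luciferase activity was quantified by luminescence after 16hr at 37C.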

[18] = qHTS assay to identify small molecule antagonists of the sonic hedgehog signaling (Shh) pathway (AID 1259369; calls by dose curve; note: nearly all actives have a fitted effect of over 45% in size; note: potency is the fitted concentration of half-maximal effect)
Method in brief: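 Read-out is luminescence from a firefly luciferase gene controlled by the Gli1 response element, in 3T3Gli1-Luc cells pre-incubated 4hr then exposed to compounds and conditioned medium for 24hr.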

[19] = molecular target: Estrogen receptor (Homo sapiens) (UniProt P03372); test: qHTS assay to identify small molecule agonists of the estrogen receptor alpha (ER-alpha) signaling pathway in the presence of an antagonist (AID 1259383; calls by dose curve; note: top concentration of the series differs between compounds; nearly all actives have a fitted effect of over 15% in size)
Method in brief: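 Luminescent ERE-luciferase reporter, VM7Luc4E2 cells (endogenous ER-alpha); 10.0nM ICI-182,780 final; 15-point compound titration; 22hr at 37C; ONE-Glo, 30min RT.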

Row | SMILES | Potency [1] | Potency [2] | Potency [3] | Potency [4] | Potency [5] | Potency [6] | Potency [7] | Potency [8] | Potency [9] | Potency [10] | Potency [11] | Potency [12] | outcome [13] | Potency [14] | Potency [15] | Potency [16] | outcome [17] | Potency [18] | Potency [19]
1 | CC(=O)Oc1cc2c(s1)CCN(C(C(=O)C1CC1)c1ccccc1F)C2 (stereo unspecified) | inactive | inactive | inactive | inactive | inactive | inactive | inactive | inactive | inactive | inactive | inactive | inactive | inactive | inactive | inactive |  |  |  | 
2 | CCOC(=O)Cn1cccc1-c1nc(-c2ccc(OC)cc2)c(-c2ccc(OC)cc2)s1 | inactive | inactive | inactive | inactive | inactive | inactive | inactive |  |  |  |  | inactive |  |  | inactive | inactive | inactive |  | 
3 | O=C(O)c1cc(-c2ccc(F)cc2F)ccc1O | inactive | inactive | inactive | inactive | inactive | inactive | inactive |  |  |  |  |  |  |  | inactive | inactive |  | inactive | inactive
4 | C=C(CC)C(=O)c1ccc(OCC(=O)O)c(Cl)c1Cl | inactive | inactive | inactive | inactive | 60.7 µM (active) and inactive | 60.7 µM (active) and inactive | inactive |  |  |  | 48.2 µM (active) | 60.7 µM (active) | inactive | inactive | inactive | inactive |  | 6.68 µM (active) | inactive
5 | CCCCCC/C=C\CCCCCCCC(=O)O | inactive | inactive |  | inactive | inactive | inactive | inactive | inactive | inactive | inactive |  | inactive | inactive | inactive | inactive | inactive |  | inactive | 
6 | CCCCCCCCCCCCCC[N+](C)(C)Cc1ccccc1 | 49.3 µM (active) | 27.7 µM (active) and 15.8 mM (active) | inactive | inactive | 24.7 µM (active) | 27.7 µM (active) and inactive | inactive |  |  | 43.9 µM (active) and 29.8 µM (active) and 14.1 mM (active) |  | 19.6 µM (active) and 9.44 µM (active) and 10 mM (active) | inactive | inactive |  | inactive |  | 349 nM (active) and 422 nM (active) | inactive
7 | Nc1nc2c(ncn2COCCO)c(=O)[nH]1 | inactive | inactive | inactive | inactive | inactive | inactive | inactive |  |  | inactive | inactive | inactive | inactive | inactive | inactive |  |  | inactive | inactive
